Data published in PubChem BioAssay (NCI).
Compounds without any hit were thinned out: in the full panel of roughly 79,000, 15% have a hit. The source made the active and inactive calls. Cut-off read from the data, not from the text of the source: active = growth inhibition above about 70%; inactive = the rest.

Columns and labels:
[1] = NCI Yeast Anticancer Drug Screen. Data for the mec2-1 strain (AID 157); conditions: S. cerevisiae mec2-1 strain, stronger effect = higher value
Method in brief: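 Each compound was tested on mec2-1 yeast, a strain altered in DNA damage repair or cell cycle control. Growth inhibition is reported relative to vehicle.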

[2] = NCI Yeast Anticancer Drug Screen. Data for the rad14 strain (AID 159);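 note: 0% = growth of vehicle-treated control cultures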; conditions: S. cerevisiae rad14 strain growth inhibition, stronger effect = higher value
Method in brief: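 Here, inhibition of yeast growth was measured after compound exposure, using a strain with a genetic defect in DNA damage repair and vehicle-treated cultures as the reference.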

[3] = NCI Yeast Anticancer Drug Screen. Data for the sgs1 mgt1 strain (AID 161);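 note: 0% = growth of cultures given vehicle only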; conditions: S. cerevisiae sgs1 mgt1 strain, stronger effect = higher value
Method in brief: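 Test agents were incubated with a DNA-repair-mutant yeast strain. Growth was then read and compared against vehicle-treated controls.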

[4] = NCI Yeast Anticancer Drug Screen. Data for the CLN2oe strain (AID 163);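 note: 0% = growth of vehicle-only control cultures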; conditions: S. cerevisiae CLN2oe strain, stronger effect = higher value
Method in brief: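 First, the altered yeast strain was treated with each compound; second, its growth was measured; finally, inhibition was derived by comparison with vehicle controls.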

[5] = NCI Yeast Anticancer Drug Screen. Data for the cln2 rad14 strain (AID 165);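 note: 0% = growth equal to vehicle treated cultures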; conditions: S. cerevisiae cln2 rad14 strain, stronger effect = higher value
Method in brief: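 Test compounds were added to cln2 rad14 yeast cultures; inhibition of growth was then determined by comparison with vehicle treatment.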

[6] = NCI Yeast Anticancer Drug Screen. Data for the wt2 strain (AID 169);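 note: 0% = growth of vehicle-treated yeast cultures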; conditions: S. cerevisiae wt2 strain growth inhibition, stronger effect = higher value
Method in brief: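 The panel's yeast strains carry defined changes in DNA repair or cell cycle genes. Each strain is grown with compound, and growth loss is scored relative to vehicle.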

[7] = NCI Yeast Anticancer Drug Screen. Data for the mlh1 strain (AID 171);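 note: 0% = growth of vehicle-treated control cultures of the same strain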; conditions: S. cerevisiae mlh1 strain growth inhibition, stronger effect = higher value
Method in brief: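 Inhibition values reflect reduced yeast growth in the presence of compound, referenced to vehicle controls, using a strain chosen for its alteration in DNA repair or cell cycle control.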

[8] = NCI Yeast Anticancer Drug Screen. Data for the sgs1 strain (AID 173);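 note: 0% = growth of vehicle-only control cultures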; conditions: S. cerevisiae sgs1 mutant, stronger effect = higher value
Method in brief: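 Vehicle-treated cultures served as reference for growth inhibition of a yeast strain altered in DNA damage repair or cell cycle control after compound exposure.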

[9] = NCI Yeast Anticancer Drug Screen. Data for the mlh1 rad18 strain (AID 175); conditions: S. cerevisiae mlh1 rad18 strain growth inhibition, stronger effect = higher value
Method in brief: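 Inhibition values reflect reduced growth of mutant yeast versus vehicle-treated controls following compound exposure; the mutations affect DNA damage repair.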

[10] = NCI Yeast Anticancer Drug Screen. Data for the rad18 strain (AID 177); conditions: S. cerevisiae rad18 mutant growth inhibition, stronger effect = higher value
Method in brief: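 Steps: expose repair-mutant yeast to compound; measure growth; express as inhibition relative to vehicle control.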

[11] = NCI Yeast Anticancer Drug Screen. Data for the rad52 strain (AID 147);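 note: 0% = growth of vehicle-treated control cultures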; conditions: S. cerevisiae rad52 mutant growth inhibition, stronger effect = higher value
Method in brief: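 Inhibition of yeast growth, referenced to vehicle controls, was the measured output for a strain with defective DNA damage repair.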

[12] = NCI Yeast Anticancer Drug Screen. Data for the wt1 strain (AID 149);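 note: 0% = growth of vehicle-treated wt1 cultures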; conditions: S. cerevisiae wt1 strain (SPY 50644) growth inhibition, stronger effect = higher value
Method in brief: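 Measured: growth of wt1 yeast under compound versus vehicle treatment, reported as inhibition.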

[13] = NCI Yeast Anticancer Drug Screen. Data for the rad50EPP+ strain (AID 151);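 note: 0% = growth of vehicle-treated control cultures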; conditions: S. cerevisiae rad50 mutant strain, stronger effect = higher value
Method in brief: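 Genetically defined yeast (rad50EPP+, DNA damage repair alteration) is grown with compound, and inhibition of growth is expressed relative to vehicle-treated controls.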

[14] = NCI Yeast Anticancer Drug Screen. Data for the mgt1 strain (AID 153); conditions: S. cerevisiae mgt1 mutant growth inhibition, stronger effect = higher value
Method in brief: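 In the mgt1 strain, test compounds were added and growth inhibition was determined relative to vehicle-treated controls.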

[15] = NCI Yeast Anticancer Drug Screen. Data for the rad50 strain (AID 155);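 note: 0% = growth of vehicle-only cultures of the same strain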; conditions: S. cerevisiae rad50 strain growth inhibition, stronger effect = higher value
Method in brief: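 Growth of the mutant yeast was measured after compound exposure and referenced to vehicle-treated cultures.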

[16] = NCI Yeast Anticancer Drug Screen. Data for the bub3 strain (AID 167); conditions: S. cerevisiae bub3 mutant strain, stronger effect = higher value
Method in brief: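 Whole-cell yeast assay. The mutant strain was incubated with compounds, and growth inhibition was determined by comparison with vehicle-treated cells.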

[17] = at 5.0 µM (retest, dose inferred, filed as 0.5)
[18] = at 50.0 µM (retest, dose inferred, filed as 5.0)

Measured: growth inhibition

Cc1c(C(C)C)cc(OCCO)cc1C(C)C
inactive: [1]; [17] -18% | [1]; at 11.0 µM -8% | [1]; at 33.0 µM -10% | [1]; [18] -11% | [1]; at 50.0 µM -29.8% | [1]; at 100.0 µM 15% | [2]; at 1.2 µM -3% | [2]; at 3.7 µM -7% | [2]; at 11.0 µM -2% | [2]; at 33.0 µM -4% | [2]; at 100.0 µM 36% | [3]; [17] 0% | [3]; [18] 10% | [3]; at 50.0 µM 0.35% | [4]; at 1.2 µM -3% | [4]; at 3.7 µM -3% | [4]; at 11.0 µM -4% | [4]; at 33.0 µM 0% | [5]; [17] 40% | [5]; [18] 1% | [6]; at 1.2 µM -4% | [6]; at 3.7 µM -4% | [6]; at 11.0 µM -6% | [6]; at 33.0 µM -10% | [6]; at 100.0 µM 33% | [7]; at 1.2 µM -9% | [7]; at 3.7 µM -4% | [7]; at 11.0 µM -14% | [7]; at 33.0 µM -11% | [7]; at 100.0 µM 26% | [8]; at 1.2 µM -1% | [8]; at 3.7 µM -3% | [8]; at 11.0 µM -1% | [8]; at 33.0 µM -3% | [8]; at 100.0 µM 45% | [9]; [17] -3% | [9]; [18] -18% | [10]; at 1.2 µM -4% | [10]; at 3.7 µM -7% | [10]; at 11.0 µM -5% | [10]; at 33.0 µM -8% | [10]; at 100.0 µM 65%
active: [4]; at 100.0 µM 73% | [5]; at 50.0 µM 86.2% | [9]; at 50.0 µM 83%

CCCCN(CCCC)CCC(O)c1cc2c(Cl)cc(Cl)cc2c2cc(C(F)(F)F)ccc12 (stereo not drawn)
active: [11]; at 11.0 µM 99% | [11]; at 33.0 µM 98% | [11]; at 100.0 µM 96% | [12]; at 11.0 µM 93% | [12]; at 33.0 µM 98% | [12]; at 100.0 µM 96% | [13]; at 11.0 µM 80% | [13]; at 33.0 µM 98% | [13]; at 100.0 µM 93% | [14]; at 11.0 µM 99% | [14]; at 33.0 µM 99% | [14]; at 100.0 µM 97% | [15]; at 11.0 µM 98% | [15]; at 33.0 µM 98% | [15]; [18] 98% | [15]; at 50.0 µM 87.5% | [15]; at 100.0 µM 95% | [1]; at 11.0 µM 98% | [1]; at 33.0 µM 99% | [1]; [18] 98% | [1]; at 50.0 µM 89.7% | [1]; at 100.0 µM 96% | [2]; at 11.0 µM 98% | [2]; at 33.0 µM 99% | [2]; at 100.0 µM 96% | [3]; [18] 97% | [3]; at 50.0 µM 86.5% | [4]; at 11.0 µM 98% | [4]; at 33.0 µM 99% | [4]; at 100.0 µM 95% | [5]; [18] 96% | [5]; at 50.0 µM 85.5% | [16]; at 11.0 µM 97% | [16]; at 33.0 µM 99% | [16]; [18] 96% | [16]; at 50.0 µM 82.7% | [16]; at 100.0 µM 96% | [6]; at 11.0 µM 98% | [6]; at 33.0 µM 96% | [6]; at 100.0 µM 90% | [8]; at 11.0 µM 99% | [8]; at 33.0 µM 99% | [8]; at 100.0 µM 95% | [10]; at 11.0 µM 98% | [10]; at 33.0 µM 99% | [10]; at 100.0 µM 94%
inactive: [11]; at 1.2 µM 1% | [11]; at 3.7 µM 11% | [12]; at 1.2 µM -2% | [12]; at 3.7 µM 0% | [13]; at 1.2 µM 8% | [13]; at 3.7 µM 19% | [14]; at 1.2 µM 27% | [14]; at 3.7 µM 30% | [15]; at 1.2 µM 24% | [15]; at 3.7 µM 16% | [15]; [17] 41% | [1]; at 1.2 µM 10% | [1]; at 3.7 µM 8% | [1]; [17] 53% | [2]; at 1.2 µM 23% | [2]; at 3.7 µM 20% | [3]; [17] 56% | [4]; at 1.2 µM 22% | [4]; at 3.7 µM 20% | [5]; [17] 67% | [16]; at 1.2 µM 10% | [16]; at 3.7 µM 3% | [16]; [17] -17% | [6]; at 1.2 µM -46% | [6]; at 3.7 µM 18% | [8]; at 1.2 µM 18% | [8]; at 3.7 µM 18% | [10]; at 1.2 µM 26% | [10]; at 3.7 µM 29%

COC(=O)CC1CCc2c(ccc3ccccc23)C1(C)C(=O)OC (stereo not drawn)
inactive: [11]; at 1.2 µM -1% | [11]; at 3.7 µM 2% | [11]; at 11.0 µM 14% | [11]; at 33.0 µM 5% | [11]; at 100.0 µM 32% | [12]; at 1.2 µM -2% | [12]; at 3.7 µM -4% | [12]; at 11.0 µM 7% | [12]; at 33.0 µM -10% | [12]; at 100.0 µM -1% | [13]; at 1.2 µM 5% | [13]; at 3.7 µM 16% | [13]; at 11.0 µM 16% | [13]; at 33.0 µM 48% | [13]; at 100.0 µM 45% | [14]; at 1.2 µM -3% | [14]; at 3.7 µM 0% | [14]; at 11.0 µM -2% | [14]; at 33.0 µM 17% | [14]; at 100.0 µM 53% | [15]; at 1.2 µM 1% | [15]; at 3.7 µM 2% | [15]; [17] -5% | [15]; at 11.0 µM 10% | [15]; at 33.0 µM 15% | [15]; [18] 21% | [15]; at 50.0 µM 15.3% | [15]; at 100.0 µM 37% | [1]; at 1.2 µM -3% | [1]; at 3.7 µM -2% | [1]; [17] -5% | [1]; at 11.0 µM -2% | [1]; at 33.0 µM -7% | [1]; [18] 28% | [1]; at 50.0 µM -1.05% | [1]; at 100.0 µM 6% | [2]; at 1.2 µM -2% | [2]; at 3.7 µM 1% | [2]; at 11.0 µM 2% | [2]; at 33.0 µM -5% | [2]; at 100.0 µM 10% | [3]; [17] -2% | [3]; at 50.0 µM 66% | [4]; at 1.2 µM -4% | [4]; at 3.7 µM -5% | [4]; at 11.0 µM -11% | [4]; at 33.0 µM -21% | [4]; at 100.0 µM 0% | [5]; [17] -3% | [5]; [18] 11% | [5]; at 50.0 µM 1.4% | [16]; at 1.2 µM 3% | [16]; at 3.7 µM 2% | [16]; [17] 2% | [16]; at 11.0 µM 6% | [16]; at 33.0 µM 46% | [16]; at 50.0 µM 63.5% | [6]; at 1.2 µM 1% | [6]; at 3.7 µM -8% | [6]; at 11.0 µM -1% | [6]; at 33.0 µM -5% | [6]; at 100.0 µM 12% | [8]; at 1.2 µM -24% | [8]; at 3.7 µM -30% | [8]; at 11.0 µM -18% | [8]; at 33.0 µM 13% | [9]; [17] -3% | [9]; [18] 54% | [9]; at 50.0 µM 27.6%
active: [3]; [18] 80% | [16]; [18] 75% | [16]; at 100.0 µM 71% | [8]; at 100.0 µM 79%
